Test [1] deals with Cellular tumor antigen p53 (Homo sapiens) (UniProt P04637). The experiment in a line: Primary qHTS for small molecule compounds that upregulate eGFP-tagged delta133p53alpha (in N-terminal) cells. (AID 2060322). Also: nearly all actives have a fitted effect of over 75% in size. Also: potency is read from the fitted curve at half-maximal effect.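 As to activation: 0% = DMSO vehicle and 100% = reference activator.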 The note with it: NCI-H358 eGFP-delta133p53alpha fluorescence, 24 h; activation: active compounds read high. In a few lines: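 NCI-H358 cells pre-induced 24 h with 10 ng/ml doxycycline to express N-terminal eGFP-delta133p53alpha, then dosed 24 h at 37C without doxycycline; fixed, Hoechst-stained, GFP intensity by laser scanning cytometry, normalized to DMSO (0%) and 57.5 uM 5-azacytidine (100%).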

In test [2] the target is Aldehyde dehydrogenase, mitochondrial (Homo sapiens) (UniProt P05091). Put plainly: qHTS for Inhibitors of the Aldehyde Dehydrogenase Family (ALDH2) Primary screen (AID 2061308).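 Also: plate controls were vehicle for no effect and reference inhibitor for full effect; nearly all actives have a fitted effect of over 55% in size.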 Conditions: ALDH2 enzyme inhibition qHTS, 1536-well; series mostly up to 56 µM. A general note: Quantitative high-throughput screening tests each substance at several concentrations.
Test [3] deals with Retinaldehyde dehydrogenase 3 (Homo sapiens) (UniProt P47895). The experiment in a line: qHTS for Inhibitors of the Aldehyde Dehydrogenase Family (ALDH1A3) Primary screen (AID 2061315).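 Also: plate controls were DMSO vehicle for no effect and reference inhibitor for full effect.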 The note with it: ALDH inhibition qHTS; series mostly up to 56 µM.
Test [4] in a line: BET inhibitor-based combinations targeting novel dependencies in MECOM-rearranged (r) AML: OCI-AML3 cell line (AID 2202232). Also: nearly all actives have a fitted effect of over 35% in size. Also: potency is read from the fitted curve at half-maximal effect. The note with it: CellTiter-Glo luminescence, 48 h; Potency: OCI-AML3 viability; series mostly up to 46 µM. In a few lines:
(§1)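 Here, 11-point titrations of each agent were applied to 500 seeded cells and incubated 48 hr; CellTiter-Glo signal, scaled against DMSO and empty wells, was integrated as AUC, then Z-scored within the individual line.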
(In general: ATP-based viability assays read luminescence as a measure of living cells.)

Test [5] in a line: BET inhibitor-based combinations targeting novel dependencies in MECOM-rearranged (r) AML: MV-4-11 cell line (AID 2202233). Also: nearly all actives have a fitted effect of over 45% in size. Also: potency is read from the fitted curve at half-maximal effect. Conditions: MV-4-11 AML viability, CellTiter-Glo luminescence, 48 h; series mostly up to 46 µM. A digest of the protocol:
(§2)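 Normalized to DMSO and empty-well controls, the luminescence data from CellTiter-Glo after 48 hr drug exposure were fitted across 11 concentrations. Reported metrics are area under the dose-response curve and its Z-transformed form.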

Test [6] is described as follows: BET inhibitor-based combinations targeting novel dependencies in MECOM-rearranged (r) AML: HNT-34 cell line (AID 2202234). Also: nearly all actives have a fitted effect of over 35% in size. Also: potency is read from the fitted curve at half-maximal effect. Conditions: HNT-34 AML viability, CellTiter-Glo luminescence, 48 h; series mostly up to 46 µM. A digest of the protocol:
as §2

Test [7] in a line: BET inhibitor-based combinations targeting novel dependencies in MECOM-rearranged (r) AML: UCSD-AML1 cell line (AID 2202235). Also: nearly all actives have a fitted effect of over 40% in size. Also: potency is read from the fitted curve at half-maximal effect. The note with it: UCSD-AML1 AML cells viability, CellTiter-Glo, 48 h; series mostly up to 46 µM. A digest of the protocol:
as §2

Test [8] can be described thus: BET inhibitor-based combinations targeting novel dependencies in MECOM-rearranged (r) AML: AML-191 cell line (AID 2202236; also: nearly all actives have a fitted effect of over 35% in size; also: potency is read from the fitted curve at half-maximal effect). Conditions: AML-191 viability, CellTiter-Glo luminescence, 48 h; series mostly up to 46 µM. In a few lines:
as §1

A short description of test [9]: BET inhibitor-based combinations targeting novel dependencies in MECOM-rearranged (r) AML: AML-194 cell line (AID 2202237; also: nearly all actives have a fitted effect of over 40% in size; also: potency is read from the fitted curve at half-maximal effect). The note with it: AML-194 (MECOM-r AML) viability, CellTiter-Glo, 48 h; series mostly up to 46 µM. In a few lines: as §1

Several values for one entry are separate records, joined by “and”; a condition that tells them apart may be missing. Identical values can stand only once. Inconclusive results are not listed. Unmarked numbers belong to inactive results. Activity calls are given as the source filed them. Calls follow the shape of the dose curve; as a rule, active = well fitted curve in the direction sought with a large enough effect; inconclusive = small, poorly fitted or top-dose-only effect, or another doubt; inactive = no such curve, though single readings can be large; an effect the other way counts as inactive or inconclusive.

Cellular tumor antigen p53 (Homo sapiens), sequence (P04637 whole entry, looked up): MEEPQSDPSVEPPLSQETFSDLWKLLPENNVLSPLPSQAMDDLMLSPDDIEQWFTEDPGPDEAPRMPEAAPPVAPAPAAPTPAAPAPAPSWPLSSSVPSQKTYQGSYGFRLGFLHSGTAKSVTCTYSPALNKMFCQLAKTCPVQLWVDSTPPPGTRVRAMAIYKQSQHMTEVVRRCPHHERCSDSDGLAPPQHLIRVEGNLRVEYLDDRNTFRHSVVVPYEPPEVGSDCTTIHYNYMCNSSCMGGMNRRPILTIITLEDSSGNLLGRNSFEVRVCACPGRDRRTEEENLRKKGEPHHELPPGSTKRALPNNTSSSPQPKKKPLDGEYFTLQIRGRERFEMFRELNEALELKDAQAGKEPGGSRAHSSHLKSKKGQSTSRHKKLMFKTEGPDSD

As to `Clc1ccc(C2(c3ccc(-c4cn[nH]c4)cc3)CCNCC2)cc1`, the activation in test [1] is -10.3% and 1.79%. Moreover, the Potency entry in test [2] and in test [3] was “inactive” each time. Also, the Potency is 18.6 µM (active) in test [4]; 4.17 µM (active) in test [5]; 5.25 µM (active) in [6]; 18600 nM (active) in test [7]; 18.6 µM (active) in test [8]; 20.9 µM (active) in test [9].

`Cc1cccc(Oc2cnc(=O)[nH]c2)c1`: the activation in test [1] was -25%. The Potency entry in test [2], in test [3], in test [4], in test [5], in test [6] and in test [7] was “inactive” in each case. Besides, the Potency entry in [9] is “inactive”.

Regarding `COc1ccc(Cl)c(Nc2ncnc3cc(OCC4CCN(C)CC4)c(OC)cc23)c1`, the Potency in test [1] is 6.01 µM (active); in test [4], 29.5 µM (active); in test [5], 5.9 µM (active); in [8], 23.5 µM (active). Further, the Potency entry in [2], in test [3] and in test [7] was “inactive” each time.

On to `CC(Nc1ncnc2nc[nH]c12)c1cc2cccc(Cl)c2c(=O)n1-c1ccccc1` (stereo not drawn), for which, in test [1], the activation was 27.7%. Further, the Potency result in [2] and in [3] was “inactive” each time. For the same compound, the Potency was 5.9 µM (active) in test [5] and 3720 nM (active) in test [7].

Take `CS(=O)(=O)N1CCc2c(-c3cnc(N)nc3)nc(N3CCOCC3)nc21`: the activation in test [1] was 26%. For the same compound, the Potency entry in [2] and in [3] was “inactive” in each case. Moreover, the values for the Potency in test [5] and in test [7] were 4.68 µM (active) and 662 nM (active), respectively.

With `CC(C)(O)CNc1nc(Nc2ccnc(C(F)(F)F)c2)nc(-c2cccc(C(F)(F)F)n2)n1`, the activation in [1] was -5% and -21.6%. Further, the Potency result in [2], in [3] and in [7] was “inactive” each time. Besides, the Potency in [5] is 20.9 µM (active).

Turning to `COC(=O)/C=C/C(=O)N(O)CCCCNCc1ccc(COC(=O)Nc2cccc3ccccc23)cc1`, the Potency in [1] was 26.9 µM (active); in test [6], 5.9 µM (active); in test [8], 8.33 µM (active); in [9], 8.33 µM (active). The Potency entry in [2] and in test [3] was “inactive” throughout.

With `COc1cc2c(NC3CCN(C(C)C)CC3)nc(C3CCCCC3)nc2cc1OCCCN1CCCC1`, the activation in test [1] was 27.1% and 25.7%. Moreover, the Potency entry in [2] and in test [3] was “inactive” each time. In addition, the Potency is 8.33 µM (active) in test [5], 11.8 µM (active) in test [6], 20.9 µM (active) in [8] and 14.8 µM (active) in test [9].

In the case of `NC(=O)c1ccc2nc(-c3ccc(Oc4ccc(Cl)cc4)cc3)[nH]c2c1`, the activation in test [1] is -21.2% and -4.33%. The Potency entry in test [2], in test [3], in [7], in [8] and in test [9] was “inactive” each time. Further, the Potency in test [6] was 16.6 µM (active).

Turning to `Cc1ccc(NC(=O)c2ccc(CN3CCNCC3)cc2)cc1Nc1nccc(-c2cccnc2)n1`, the activation in test [1] is -16.1%. For the same compound, the Potency result in [2] and in [3] was “inactive” each time. The Potency was 18.6 µM (active) in [5], 2.63 µM (active) in test [6] and 23.5 µM (active) in [9].

On to `CC(C)(N)c1ccc(-c2nc3ccccc3nc2-c2ccccc2)cc1`, for which the activation in test [1] is 25%. The Potency result in [2] and in test [3] was “inactive” throughout. Further, the Potency in [6] is 16.6 µM (active); in test [8], 20.9 µM (active).

For the compound `COc1cc2nccc(Oc3ccc(NC(=O)NC4CC4)c(Cl)c3)c2cc1C(N)=O`, the Potency in test [1] was 26.9 µM (active); in test [5], 2.09 µM (active); in test [6], 9.34 µM (active); in test [8], 20.9 µM (active). The Potency entry in [2], in [3] and in test [9] was “inactive” in each case.

Consider `CC(C)[C@](O)(c1ccc2cc(OC(F)F)c(OC(F)F)cc2c1)c1cn[nH]n1`, for which the activation in [1] was 12.3%. For the same compound, the Potency result in test [2], in test [3] and in test [7] was “inactive” throughout. In addition, in [6], the Potency was 18.6 µM (active).

`COc1ccc2cc(-c3nc(-c4ccc(S(C)=O)cc4)[nH]c3-c3ccncc3)ccc2c1` (stereo not drawn): in test [1], the activation was -7.86% and 8.04%. Further, the Potency entry in test [2], in [3] and in test [7] was “inactive” each time.

On to `CS(=O)(=O)N1CCN(Cc2cc3nc(-c4cccc5[nH]ncc45)nc(N4CCOCC4)c3s2)CC1`, for which the activation in [1] is -25.9%. The Potency result in test [2] and in test [3] was “inactive” each time. Further, the figures for the Potency in test [5] and in [7] were 2.09 µM (active) and 468 nM (active), respectively.

For the compound `CC(C)(O)CCc1ccc(OCc2cc(-c3cccc(OC(F)F)c3)c3ncccc3c2)cc1`, in test [1], the activation is 8.96%. Besides, the Potency entry in test [2], in test [3] and in [7] was “inactive” in each case. Besides, the Potency in [5] is 18.6 µM (active).

Regarding `CCN1CCN(c2ccc(Nc3cc(N(C)C(=O)Nc4c(Cl)c(OC)cc(OC)c4Cl)ncn3)cc2)CC1`, the activation in test [1] was 34.2% and 7.14%. The Potency result in test [2] and in test [3] was “inactive” in each case. Moreover, the Potency in [6] is 13.2 µM (active); in test [8], 26.3 µM (active).

For the compound `CCn1c(=O)c(-c2ccn[nH]2)cc2c(C)nc(N)nc21`, the activation in [1] is 4.46%. Moreover, the Potency result in test [2] and in test [3] was “inactive” each time. The Potency in [5] is 5.25 µM (active); in test [7], 590 nM (active).

Turning to `COc1cc2ncnc(-n3nc(-c4ccccn4)nc3N)c2cc1OC`, the activation in test [1] was 13.4%. In addition, the Potency result in [2] and in [3] was “inactive” each time. Further, the Potency in test [5] was 1.48 µM (active); in test [6] it was 2.35 µM (active); in [8] it was 4.17 µM (active); in test [9], 6.61 µM (active).

On to `Cc1nc2ccc(-n3ncc(C(=O)c4cc5ccccc5[nH]4)c3N)cc2[nH]1`, for which, in test [1], the activation is 1.79%. Moreover, the Potency entry in [2] and in test [3] was “inactive” each time. Further, the figures for the Potency in [5] and in [9] were 6.61 µM (active) and 16.6 µM (active), respectively.

For the origin of these results see PubChem BioAssay (NCATS).
